# For part of these data: Measured potencies and affinities stand elsewhere.
# Assays:
# Set-up in all cases: scale not given: direction of the effect not stated beside the values
# [1] = target: Protein translocase subunit SecA (Escherichia coli (strain K12)) (UniProt P10408); experiment: Assay to Identify E. coli SecA ATPase Inhibitors; type: functional; settings: 30 µM
# [2] = target: T1, Ubiquitin-activating enzyme e1, putative (Leishmania donovani (strain BPK282A1)) (UniProt E9BSI1); experiment: Leishmania donovani Ubiquitin Activating Enzyme (LdE1); type: functional; settings: 30 µM
# T1 sequence (whole entry): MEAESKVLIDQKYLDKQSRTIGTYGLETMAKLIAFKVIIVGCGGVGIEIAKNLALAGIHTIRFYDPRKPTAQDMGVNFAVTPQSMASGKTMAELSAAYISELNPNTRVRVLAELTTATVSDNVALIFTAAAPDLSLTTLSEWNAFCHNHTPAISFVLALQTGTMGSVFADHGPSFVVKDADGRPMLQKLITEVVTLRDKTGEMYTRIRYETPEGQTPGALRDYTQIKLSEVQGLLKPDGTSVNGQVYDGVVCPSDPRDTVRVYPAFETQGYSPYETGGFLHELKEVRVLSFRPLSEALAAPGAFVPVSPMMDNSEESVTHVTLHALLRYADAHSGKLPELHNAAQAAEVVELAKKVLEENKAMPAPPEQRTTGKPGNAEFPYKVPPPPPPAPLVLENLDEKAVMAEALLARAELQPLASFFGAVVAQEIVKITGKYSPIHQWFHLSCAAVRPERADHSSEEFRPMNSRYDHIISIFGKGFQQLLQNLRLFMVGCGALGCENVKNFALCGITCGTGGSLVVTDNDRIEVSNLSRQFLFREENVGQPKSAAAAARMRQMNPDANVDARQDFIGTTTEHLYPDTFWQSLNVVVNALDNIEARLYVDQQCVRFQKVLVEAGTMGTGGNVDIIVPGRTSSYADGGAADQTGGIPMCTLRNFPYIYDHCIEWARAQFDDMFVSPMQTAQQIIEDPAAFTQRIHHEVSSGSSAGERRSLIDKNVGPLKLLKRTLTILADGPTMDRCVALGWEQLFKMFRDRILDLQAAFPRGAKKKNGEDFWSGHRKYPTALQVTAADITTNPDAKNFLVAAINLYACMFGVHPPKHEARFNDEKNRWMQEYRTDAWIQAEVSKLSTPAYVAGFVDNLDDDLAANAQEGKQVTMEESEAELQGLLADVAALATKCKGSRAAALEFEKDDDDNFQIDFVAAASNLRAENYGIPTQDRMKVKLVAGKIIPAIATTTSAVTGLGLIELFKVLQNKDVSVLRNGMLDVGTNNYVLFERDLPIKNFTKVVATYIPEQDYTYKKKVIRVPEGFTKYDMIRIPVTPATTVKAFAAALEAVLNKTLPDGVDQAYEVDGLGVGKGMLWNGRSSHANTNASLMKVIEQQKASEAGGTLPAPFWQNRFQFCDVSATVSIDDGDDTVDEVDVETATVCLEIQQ
# [3] = target: AMP-activated protein kinase, AMPK (Homo sapiens) (UniProt P54646+O43741+P54619+Q9UGJ0+Q9Y478+Q13131+Q9UGI9); experiment: AMP-dependent Kinase enzyme assay. An in vitro enzyme assay that detects ADP turnover that is directly proportional to AMPK activity. This uses naive AMPK that is activated during the assay with MK-8722; type: functional; settings: 30 µM
# [4] = target: Sialic acid-binding Ig-like lectin 9 (Homo sapiens) (UniProt Q9Y336); experiment: Hs-Siglec9 ALPHAscreen SOP 20170721; settings: 10 µM
# Trypanosoma cruzi = experiment: Trypanosoma cruzi phosphomannomutase and mannose-1-phosphate guanylyltransferase assay; type: functional; settings: 10 µM
# [5] = target: T2, Arginase-2, mitochondrial (Homo sapiens) (UniProt P78540); experiment: in vitro enzyme assay to detect the production of urea directly proportional to the activity of Arginase II; type: functional; settings: 33.3 µM; note: in the data most compounds retested in dose-response had high values
# T2 sequence (whole entry): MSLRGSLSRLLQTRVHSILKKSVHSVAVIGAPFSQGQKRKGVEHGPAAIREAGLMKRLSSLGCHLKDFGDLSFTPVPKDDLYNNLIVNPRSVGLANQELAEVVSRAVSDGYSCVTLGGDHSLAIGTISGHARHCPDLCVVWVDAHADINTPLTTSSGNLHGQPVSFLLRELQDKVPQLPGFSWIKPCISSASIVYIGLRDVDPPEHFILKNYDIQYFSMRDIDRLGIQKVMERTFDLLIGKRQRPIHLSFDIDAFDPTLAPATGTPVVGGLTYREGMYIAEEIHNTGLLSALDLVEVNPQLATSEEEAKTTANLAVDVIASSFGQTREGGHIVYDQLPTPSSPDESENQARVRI
# [6] = target: T3, Proteasome subunit beta (Trypanosoma cruzi) (UniProt O96673); experiment: Trypanosoma cruzi proteasome chymotrypsin-like activity (TcProtChymo) assay.; note: in the data most compounds retested in dose-response had high values; type: functional; settings: 9.37 µM
# T3 sequence (whole entry): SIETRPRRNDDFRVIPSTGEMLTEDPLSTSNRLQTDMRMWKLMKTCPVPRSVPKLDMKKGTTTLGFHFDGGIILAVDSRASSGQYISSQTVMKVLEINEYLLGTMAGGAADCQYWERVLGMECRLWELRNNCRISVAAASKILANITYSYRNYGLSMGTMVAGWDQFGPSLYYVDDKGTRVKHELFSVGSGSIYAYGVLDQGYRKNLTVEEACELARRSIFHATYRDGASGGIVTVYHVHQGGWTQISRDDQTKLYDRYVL
# Homo sapiens = species on record: Homo sapiens; experiment: To identify inhibition of the IFN signalling (Jak-Stat) pathway via expression of an eGFP reporter gene under the control of an IFN-stimulated response element (ISRE) containing MxA promoter.; type: functional; settings: 30 µM
# [7] = target: T4, Tyrosyl-tRNA synthetase, putative (Trypanosoma cruzi (strain CL Brener)) (UniProt Q4DSP6); experiment: Trypanosoma cruzi tyrosyl tRNA synthetase (TcYRS) _High Tyrosine SOP; type: functional; settings: 30 µM; note: in the data most compounds retested in dose-response had high values
# T4 sequence (whole entry): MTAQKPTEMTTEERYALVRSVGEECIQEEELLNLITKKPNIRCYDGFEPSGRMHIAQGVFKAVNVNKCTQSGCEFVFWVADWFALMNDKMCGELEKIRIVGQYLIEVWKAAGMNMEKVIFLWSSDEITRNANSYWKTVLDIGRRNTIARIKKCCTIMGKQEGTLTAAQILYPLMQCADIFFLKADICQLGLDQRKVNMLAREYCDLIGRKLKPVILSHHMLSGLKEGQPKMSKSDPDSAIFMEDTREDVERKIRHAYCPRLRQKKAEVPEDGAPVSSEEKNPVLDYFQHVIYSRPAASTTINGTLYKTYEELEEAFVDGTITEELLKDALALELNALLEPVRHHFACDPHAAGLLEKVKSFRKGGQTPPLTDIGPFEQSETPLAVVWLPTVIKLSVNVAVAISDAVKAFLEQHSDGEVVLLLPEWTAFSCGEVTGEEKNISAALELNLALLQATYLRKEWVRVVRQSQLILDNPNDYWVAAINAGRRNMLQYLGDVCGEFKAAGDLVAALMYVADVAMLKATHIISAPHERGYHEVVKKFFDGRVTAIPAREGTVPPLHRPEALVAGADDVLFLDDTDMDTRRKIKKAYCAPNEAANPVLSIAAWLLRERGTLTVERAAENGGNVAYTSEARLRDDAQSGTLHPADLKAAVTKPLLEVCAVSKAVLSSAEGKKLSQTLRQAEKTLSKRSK
# [8] = target: T4, Tyrosyl-tRNA synthetase, putative (Trypanosoma cruzi (strain CL Brener)); experiment: Trypanosoma cruzi tyrosyl tRNA synthetase (TcYRS) SOP; type: functional; settings: 30 µM
# [9] = target: Chromo domain-containing protein 1 (Saccharomyces cerevisiae (strain ATCC 204508 / S288c) (Baker's yeast)) (UniProt P32657); experiment: ScCHD-1 Enzyme Inhibition Assay; type: functional; settings: 30 µM; note: in the data most compounds retested in dose-response had high values
# Chain of Chromo domain-containing protein 1 (Saccharomyces cerevisiae (strain ATCC 204508 / S288c) (Baker's yeast)) (P32657 whole entry, the tested form may be a part): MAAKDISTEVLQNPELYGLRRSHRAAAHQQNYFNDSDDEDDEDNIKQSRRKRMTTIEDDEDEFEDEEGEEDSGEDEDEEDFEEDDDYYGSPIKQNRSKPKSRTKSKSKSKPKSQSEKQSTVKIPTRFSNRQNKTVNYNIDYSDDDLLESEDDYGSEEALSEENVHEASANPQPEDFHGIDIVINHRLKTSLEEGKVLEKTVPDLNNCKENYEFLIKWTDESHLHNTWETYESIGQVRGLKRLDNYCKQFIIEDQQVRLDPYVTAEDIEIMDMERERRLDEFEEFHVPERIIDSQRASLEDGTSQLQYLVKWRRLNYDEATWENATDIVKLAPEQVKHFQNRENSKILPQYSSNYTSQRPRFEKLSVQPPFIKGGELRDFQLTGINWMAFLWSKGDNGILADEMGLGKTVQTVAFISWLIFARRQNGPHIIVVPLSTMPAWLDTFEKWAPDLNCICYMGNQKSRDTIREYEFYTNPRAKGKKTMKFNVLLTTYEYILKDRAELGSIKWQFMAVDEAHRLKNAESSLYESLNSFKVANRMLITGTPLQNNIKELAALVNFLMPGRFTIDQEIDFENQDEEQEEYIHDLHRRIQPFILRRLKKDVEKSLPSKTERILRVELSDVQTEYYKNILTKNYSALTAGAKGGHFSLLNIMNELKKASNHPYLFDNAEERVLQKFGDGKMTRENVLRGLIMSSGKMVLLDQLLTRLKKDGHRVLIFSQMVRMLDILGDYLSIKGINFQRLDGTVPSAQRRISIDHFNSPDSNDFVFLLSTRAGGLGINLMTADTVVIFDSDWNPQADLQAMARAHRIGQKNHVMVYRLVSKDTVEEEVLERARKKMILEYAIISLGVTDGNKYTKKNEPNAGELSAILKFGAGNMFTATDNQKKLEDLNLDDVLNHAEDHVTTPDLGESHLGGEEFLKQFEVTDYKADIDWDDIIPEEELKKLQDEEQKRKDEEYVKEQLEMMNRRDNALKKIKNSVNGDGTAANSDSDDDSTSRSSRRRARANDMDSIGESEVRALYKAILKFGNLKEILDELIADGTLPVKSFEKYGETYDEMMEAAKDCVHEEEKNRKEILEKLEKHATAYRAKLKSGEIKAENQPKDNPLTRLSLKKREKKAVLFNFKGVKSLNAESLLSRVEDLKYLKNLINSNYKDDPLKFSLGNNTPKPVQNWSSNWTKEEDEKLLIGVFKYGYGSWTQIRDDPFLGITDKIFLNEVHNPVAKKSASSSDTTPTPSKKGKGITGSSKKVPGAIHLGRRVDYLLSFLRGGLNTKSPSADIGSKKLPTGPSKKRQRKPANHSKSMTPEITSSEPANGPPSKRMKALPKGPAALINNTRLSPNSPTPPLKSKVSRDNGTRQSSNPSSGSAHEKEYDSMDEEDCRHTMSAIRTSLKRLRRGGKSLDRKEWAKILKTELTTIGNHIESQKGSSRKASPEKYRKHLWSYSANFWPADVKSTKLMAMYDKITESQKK
# Chain of Sialic acid-binding Ig-like lectin 9 (Homo sapiens) (Q9Y336 whole entry): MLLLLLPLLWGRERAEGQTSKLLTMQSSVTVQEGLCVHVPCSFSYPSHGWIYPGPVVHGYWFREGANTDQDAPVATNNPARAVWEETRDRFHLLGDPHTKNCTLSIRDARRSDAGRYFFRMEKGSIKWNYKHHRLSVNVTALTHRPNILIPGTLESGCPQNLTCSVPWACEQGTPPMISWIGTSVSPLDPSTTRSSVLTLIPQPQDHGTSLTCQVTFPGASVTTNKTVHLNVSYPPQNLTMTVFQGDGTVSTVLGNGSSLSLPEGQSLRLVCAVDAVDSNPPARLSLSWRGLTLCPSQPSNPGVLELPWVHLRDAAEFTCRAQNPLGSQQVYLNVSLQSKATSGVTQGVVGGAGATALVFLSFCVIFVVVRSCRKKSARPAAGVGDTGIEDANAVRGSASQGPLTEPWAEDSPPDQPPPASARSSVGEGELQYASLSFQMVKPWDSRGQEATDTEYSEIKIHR
# Chain of Protein translocase subunit SecA (Escherichia coli (strain K12)) (P10408 whole entry): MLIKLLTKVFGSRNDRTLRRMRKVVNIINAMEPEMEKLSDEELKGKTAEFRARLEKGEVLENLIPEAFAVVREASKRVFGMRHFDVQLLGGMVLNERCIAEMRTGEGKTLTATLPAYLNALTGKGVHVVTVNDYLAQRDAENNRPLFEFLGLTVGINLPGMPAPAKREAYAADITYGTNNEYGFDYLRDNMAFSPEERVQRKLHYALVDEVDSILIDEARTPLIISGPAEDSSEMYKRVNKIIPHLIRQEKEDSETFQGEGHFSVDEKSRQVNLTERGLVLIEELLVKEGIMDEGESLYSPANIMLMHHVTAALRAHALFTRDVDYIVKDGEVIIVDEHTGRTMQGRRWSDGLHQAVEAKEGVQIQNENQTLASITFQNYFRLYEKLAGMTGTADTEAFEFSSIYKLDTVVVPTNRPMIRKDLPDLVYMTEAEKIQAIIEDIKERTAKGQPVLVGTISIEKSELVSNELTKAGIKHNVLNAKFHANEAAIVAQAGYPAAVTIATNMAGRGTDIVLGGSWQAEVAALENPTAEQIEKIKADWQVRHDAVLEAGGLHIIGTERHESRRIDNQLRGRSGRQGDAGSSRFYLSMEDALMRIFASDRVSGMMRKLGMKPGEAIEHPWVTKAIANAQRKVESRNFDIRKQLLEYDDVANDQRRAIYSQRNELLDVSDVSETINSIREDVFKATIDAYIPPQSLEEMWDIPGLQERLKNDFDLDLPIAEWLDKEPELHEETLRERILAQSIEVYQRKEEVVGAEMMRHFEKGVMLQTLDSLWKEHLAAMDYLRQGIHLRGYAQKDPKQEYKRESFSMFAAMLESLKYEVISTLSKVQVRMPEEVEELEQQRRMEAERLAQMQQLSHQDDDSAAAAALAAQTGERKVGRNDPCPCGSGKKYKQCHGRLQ
SMILES,Percent Effect [1] [%],Percent Effect [2] [%],Percent Effect [3] [%],Percent Effect [4] [%],Percent Effect (Trypanosoma cruzi) [%],Percent Effect [5] [%],Percent Effect [6] [%],Percent Effect (Homo sapiens) [%],Percent Effect [7] [%],Percent Effect [8] [%],Percent Effect [9] [%]
Cc1nc(C)n(CC2CCCCN2Cc2ncc(C(C)(C)C)o2)n1 (stereo unspecified),-2.22,31.2,-8,-3.37,5.62,-2.13,19.1,10.5,7.77,24.4,-10.7
c1ccc(-c2ncc(CNC3CCc4ncnn4C3)cn2)cc1 (stereo unspecified),-5,8.86,6.48,-1.35,-1.33,9.25,3.26,-3.68,7.29,10.1,-13.8
Cc1cc(C2CCCN2CCCc2nc3ccccc3o2)on1 (stereo unspecified),0.895,5.41,-3.23,0.643,-3.87,21.6,1.62,2.07,4.43,6.17,-3.04
COc1ncccc1C(=O)N1CCC(CNC(C)=O)CC1,-4.18,5.33,-0.618,3.6,-2.43,1.56,6.28,-6.88,4.92,13.6,-5.96
CCc1ncc2c(n1)CN(Cc1nc(-c3ccsc3)no1)CC2,-3.47,-18.4,-15.2,-3.23,-1.77,-0.719,7.02,-16.8,9.36,-1.24,8.2
CN1CCN(C(=O)c2ccc(=O)n(C)c2)Cc2ccccc21,-3.95,-16.2,-7.07,15.3,3.62,-4.25,0.539,5.67,3.96,18.3,-2.09
